According to ChEMBL document CHEMBL3988442, “University of Dundee, Small-Polar-MMV Screening Library” (2021):
Out of some 48,000 compounds screened, about 13,000 (27%) showed an effect of 50% or more. The list shows a part of the results.

system: Wolbachia pipientis; assay: Anti-Wolbachia Cell-Based Screen; type: functional; set-up: scale not given: in the data most compounds retested in dose-response had high values; conditions: 5 µM

| Compound | Percent Effect [%] |
| --- | --- |
| COc1cccc(OC)c1-c1ccnc2cc(CC(=O)NC(C)C)nn12 | 87.37 |
| CC(=O)NC(Cc1c[nH]c2cc(F)ccc12)C(=O)Nc1nncs1 (centres undefined) | -20.07 |
| Cc1nonc1CN(C)Cc1cnn(-c2ccc(Cl)cc2)c1 | 133.6 |
| CC(C)NC(=O)[C@@]12CCO[C@@H]1CCN(Cc1ccco1)C2.O=C(O)C(F)(F)F | 113.3 |
| CCc1cnc(CN2CCC(N(C)Cc3noc(C)n3)C2)o1 (centres undefined) | 97.22 |
| CC(C)NC(=O)NCc1ccc(C(=O)NC(C)Cn2cccn2)cc1 (centres undefined) | 146.4 |
| Fc1cccc(-n2nc(C3CC3)nc2CCn2cnnn2)c1 | -8.194 |
| Cc1cccc(OCC(=O)N(C)C2CCN(CC3CCOC3)CC2)c1 (centres undefined) | -8.689 |
| CCc1ccc(C(=O)NC2CCN(c3cnn(C)c3)C2=O)o1 (centres undefined) | 0.5002 |
| COCCN1C(=O)CC[C@]12CC[C@@H](NC(=O)c1cc(C)on1)CC2 | -11.81 |
| COCCN(Cc1ccc(C)cc1)Cc1nccn1C | 5.615 |
| Oc1cccc(CNCC2CCCO2)c1 (centres undefined) | 10.1 |
| O=C(O)c1cn(CC2CCCN(c3ccc4ccccc4n3)C2)nn1 (centres undefined) | -23.62 |
| COC(=O)c1ccc2nc(CO[C@H]3CN(CC4CC4)C[C@H]3F)[nH]c2c1 | 5.552 |
| CC(C)(C)OC(=O)N1CCCN(Cc2ccon2)c2ccccc21 | 7.757 |
| Cc1cccc(CN2CCC3(CC2)NC(=O)CC3c2ccccc2)n1.O=C(O)C(F)(F)F (centres undefined) | 109.2 |
| Cc1cnn(CCNCc2ccc(OCC(N)=O)cc2)c1 | -9.498 |
| Cc1noc(C)c1CN(C)C(=O)C1CCCN1S(N)(=O)=O (centres undefined) | 1.482 |
| Cc1noc(C)c1CN(C)C(=O)C1CCN(S(N)(=O)=O)CC1 | -4.387 |
| O=C(O)c1ccccc1-n1cc(CN2CCC(c3cc[nH]n3)C2)cn1 (centres undefined) | 122.2 |
| CCS(=O)(=O)N1CCc2cc(C(=O)NC)c(N(C)C)nc2CC1 | 15.07 |
| CCc1cc(N(C)Cc2ncc[nH]2)nc(N2CCOCC2)n1 | -9.08 |
| Cc1cc(N2CCC(c3nccn3Cc3cscn3)CC2)ccn1 | -23.28 |
| Cc1ccc(NC(=O)N2CCCN(C(N)=O)CC2)s1 | -6.622 |
| CCC(=O)N1CCCCC1c1nc(O)c2c(n1)CN(C(=O)C1CC1)CC2 (centres undefined) | 109.8 |
| Cc1ccc(C(=O)NS(=O)(=O)Cc2ccon2)c(C)c1 | -32.05 |

| Compound | Percent Effect [%] |
| --- | --- |
| Cc1cc(C)n(CC2CCCN2C(=O)c2ccc3c(c2)OCO3)n1 (centres undefined) | 14.69 |
| O=C(CCCOc1ccccc1)N1CCCC1Cn1cccn1 (centres undefined) | 116.1 |
| CSCCc1c(-c2ccccc2)ncn1CCNc1cccnc1 | -1.445 |
| O[C@H]1[C@H](NCCc2cnccn2)c2ccccc2C12CCNCC2 | 1.46 |
| CCC(CC)n1nc(C)cc1NC(=O)C1CCOC1 (centres undefined) | 10.26 |
| COCCNC(=O)[C@@H]1C[C@H]2[C@H](CCN2c2cc(OC)ncn2)O1 | 102.9 |
| CN(Cc1ccsc1)c1nc(-c2ccccn2)nc2c1CCNCC2 | 9.446 |
| O=C(NC1CCC1)C1CCC2(CN(C(=O)c3ccno3)C2)O1 (centres undefined) | 2.059 |
| O=C(Cc1ccon1)NC1CCCN(c2ccccc2F)C1=O (centres undefined) | 99.65 |
| CS(=O)(=O)N1CCC(Oc2ccc(C(=O)N3CCSCC3)cc2Cl)CC1 | 7.501 |
| COc1ccc(OC)c(-n2cnnc2CCN)c1 | 12.28 |
| Cc1ncc(-c2ccnc(N3CCCCCC3)n2)c(-c2cccnc2)n1 | -6.559 |
| Cc1ccc(S(N)(=O)=O)cc1C(=O)NC1CCCC1 | 60.38 |
| Cc1n[nH]cc1CNCc1cccc(OCC(F)(F)F)c1.Cl | -11.93 |
| CNC(=O)CN1CCC(NC2CSCCc3ccccc32)CC1 (centres undefined) | 0.2819 |
| CNC(=O)[C@@H]1C[C@H]2CN(Cc3csc(C)n3)C[C@H]2N1C(C)C.O=C(O)C(F)(F)F.O=C(O)C(F)(F)F | 116.9 |
| O=C(CCc1ccccc1)N1CCCC(c2n[nH]c3nccnc23)C1 (centres undefined) | 111 |
| Cc1nn(C)c(C)c1C1CCCN1Cc1nc(C)c2ccccc2n1 (centres undefined) | 40.75 |
| CS(=O)(=O)Cc1ccc(Cl)c(NCc2noc(C3CC3)n2)c1 | -7.665 |
| COCCN1CCN(C(C)C(=O)Nc2ccnn2C(C)C)CC1 (centres undefined) | -8.101 |
| COCC1N(C(=O)c2ccc3c(c2)OCCCO3)[C@H]2CC[C@]1(O)CC2 (some centres undefined) | 106.3 |
| CC1CN(C)CCN1C(=O)c1cnn(-c2ccc(Cl)cc2)c1 (centres undefined) | 3.844 |
| CCn1c(CN(C)CC(F)(F)F)nc2c(F)cccc21 | -13.63 |
| CCCNc1ncc(CN2CCN(C)C(=O)C2C)cn1 (centres undefined) | -4.636 |
| N#Cc1ccccc1OCCN1CCC(N2CCNC2=O)CC1 | -2.122 |
| COC(=O)C(NC(=O)c1ccco1)c1cc(F)ccc1F (centres undefined) | -3.431 |

| Compound | Percent Effect [%] |
| --- | --- |
| COCCCC(=O)Nc1[nH]nc(-c2ccncc2)c1C | 2.915 |
| CCc1nc2n(n1)CC(NCc1noc(-c3ccccc3)n1)CC2 (centres undefined) | -10.54 |
| CN(C)c1cnn(CC(=O)N2CCCCCC2)c(=O)c1 | 2.501 |
| O=C1CN(c2ccc(CNC(=O)NCC3CCOC3)cc2)CCN1 (centres undefined) | 100.4 |
| NC(=O)CCC1CCCN(c2ncnc3c2Cc2ccccc2OC3)C1 (centres undefined) | -12.56 |
| O=C(NCC1CC1)C1CN(C(=O)c2cnccn2)CC12CCOCC2 (centres undefined) | -1.801 |
| CN(C)c1ncccc1CNC(=O)c1csc(Br)c1 | -2.901 |
| Cc1ccc(F)cc1-n1c(CN(C)S(C)(=O)=O)n[nH]c1=O | 117.3 |
| COc1ccc(Oc2cc(CN)ccn2)cc1 | 98.96 |
| O=C(O)C(F)(F)F.O=C1C[C@H]2[C@@H](CCN2C(=O)c2ccccc2)N1CCN1CCOCC1 | -5.805 |
| NC(=O)C1CCN(Cn2nc(-c3ccccc3)oc2=O)CC1 | -3.823 |
| NCc1cccc(-c2cccnc2C(=O)NCCCN2CCOCC2)c1 | 156.6 |
| Cc1cncc(C(=O)N2CCC3(CCCN(c4nncs4)C3)C2)c1.O=C(O)C(F)(F)F (centres undefined) | -14.05 |
| Cc1ccc(CNCCN2CCOCC2)o1 | 131.7 |
| CCN(CCn1cccn1)Cc1nc(-c2ccccc2F)oc1C | 1.604 |
| Nc1cc(-c2nccnc2N2CCCC2)c2cc[nH]c2n1 | 67.22 |
| N#Cc1ccc(CN2CCCCC2Cn2cncn2)cc1 (centres undefined) | 10.73 |
| COc1ccc(OCc2nc(C(=O)N3CCC(NC(C)=O)C3)co2)cc1 (centres undefined) | 5.881 |
| CC(C)OCc1ncn2c1CN(CCO)CCC2.O=C(O)C(F)(F)F | -4.222 |
| CN(C)CCn1ccnc1C1CCN(C(=O)CCc2ccncc2)CC1 | -7.346 |
| CCOc1ccc(CC(CNC(=O)c2occc2C)C(N)=O)cc1 (centres undefined) | -2.596 |
| O=C(CCc1cscn1)N1CCCC(c2ccn[nH]2)C1 (centres undefined) | -4.951 |
| CC(NC(=O)c1cccnc1N(C)C)c1ccccc1Br (centres undefined) | 9.946 |
| OC1(CN2CCCC2)CCCN(Cc2ccc(F)cc2Cl)C1 (centres undefined) | -5.76 |
| CN(C)Cc1cnc(C2CCN(C(=O)c3ccccc3F)C2)[nH]1.Cl (centres undefined) | 151.5 |
| Cn1nccc1CNC(=O)Cn1nc(C(F)(F)F)cc1C1CC1 | 104.1 |

| Compound | Percent Effect [%] |
| --- | --- |
| CN(Cc1cccs1)C(=O)CN1C(=O)c2cc(Cl)c(Cl)cc2C1=O | 78.58 |
| Cc1noc(C)c1CN1CCCC2(C1)CN(Cc1nccn1C)CCO2.O=C(O)C(F)(F)F.O=C(O)C(F)(F)F (centres undefined) | -4.465 |
| O=C(C1CCCC1)N1CC2(CCCN(C3COC3)C2)Cc2ccccc21 (centres undefined) | 99.05 |
| CCCNC(=O)CNc1cc(C(=O)NCC(F)(F)F)cc(F)c1C | -0.1534 |
| CN(Cc1nccn1C)C(=O)C1COCC(=O)N1Cc1ccccc1 (centres undefined) | -8.994 |
| COc1ccc(F)cc1CSCC(=O)N(CCC#N)CCC#N | -2.312 |
| Cc1cc(CN2CCCC2)cc(Oc2ccc3c(c2)CC(CN)O3)c1 (centres undefined) | 4.792 |
| Cc1cc(F)ccc1OC1(C(=O)O)CCN(Cc2ccncc2)CC1 | 7.519 |
| CC1CCCN(C(=O)c2cn(-c3ccc(C(F)(F)F)cn3)nn2)C1 (centres undefined) | -4.176 |
| CC(=O)NCCC1CCCCN1C(=O)c1cccc(CCC(C)(C)O)c1 (centres undefined) | 90.48 |
| CN(C)C(=O)[C@H]1CO[C@H]2CCN(c3ncc(F)cn3)C[C@H]2C1.O=C(O)C(F)(F)F | 120.2 |
| CN(Cc1ccccc1)C(=O)CN1CCCC(Cn2cncn2)C1 (centres undefined) | 97.22 |
| COc1cc(CN(C)C(=O)NCC(=O)NC(C)C)ccc1SC | -30.2 |
| CC(C)c1noc(CNc2cccc(-c3nnnn3C)c2)n1 | -7.266 |
| N#CC1(C(=O)N2Cc3cc(-c4cc[nH]n4)ccc3C2c2cnco2)CC1 (centres undefined) | -31.27 |
| CC(C)N1[C@H](CN2CCCC2)C[C@@H]2CN(C(=O)c3ccoc3)CC[C@@H]21.O=C(O)C(F)(F)F.O=C(O)C(F)(F)F | -8.643 |
| CN(C)c1ccc(C(=O)N2CCCN(Cc3cscn3)CC2)nn1 | 113.8 |
| O=C1CCc2cc(S(=O)(=O)NC(=O)c3ccc4c(c3)OCO4)ccc2N1 | -58.45 |
| Cc1cccc(N2CCC3(CCCN3Cc3cn(C)nc3C)CC2)n1 | -1.763 |
| CN(C)c1ccccc1C(=O)N1CCCC(c2ccc(C(=O)O)cc2)C1 (centres undefined) | 127.7 |
| CC(=O)NCCCNCc1c(C)nn(CC(C)C)c1N(C)C | -6.238 |
| CCSCCC(=O)NC1CCN(C(C)c2ccccc2)CC1 (centres undefined) | -12.67 |
| CCOCc1ncn2c1CN(C(=O)Nc1cccc(C)c1)CC2 | -4.198 |
| CC(C)C(C(=O)NCC1CC1)n1cnc2cc(F)c(F)cc21 (centres undefined) | -9.964 |
| COC(=O)c1cc2c(OC)c(OC)c(OC)cc2[nH]1 | 120.2 |
| CCN(Cc1nc2c(cnn2C)c(=O)[nH]1)c1ccccc1C | -6.85 |
